HP1b binding inh = inhibitors of HP1-beta chromodomain binding to methylated histone tails; P83916; Potency, µM (series often up to 114 µM), inactives show at the top dose activity change, negative = inhibition, most hits filed as inhibitors; AID 540317; hit rate 0.56% among 390,000; AlphaScreen HP1-beta / biotin-H3K9me3 peptide binding; also: potency is read from the fitted curve at half-maximal effect; nearly all actives have a fitted effect of over 70% in size
Target sequence (P83916 whole entry, looked up): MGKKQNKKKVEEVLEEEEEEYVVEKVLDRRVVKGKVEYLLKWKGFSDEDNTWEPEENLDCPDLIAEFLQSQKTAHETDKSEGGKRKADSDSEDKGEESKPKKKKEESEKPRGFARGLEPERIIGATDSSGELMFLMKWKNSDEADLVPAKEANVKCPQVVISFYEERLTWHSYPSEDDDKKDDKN
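AlphaScreen: HP1-beta (50 nM) preformed 30 min with biotin-H3(1-18)K9me3 peptide (50 nM) in PBS pH 7.4, 0.01% Tween-20. Compound added for 30 min at RT, then streptavidin donor/nickel chelate acceptor beads (10 ug/mL) for 30 min.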
PI5P4K alpha inh = PI5P4K alpha (human) kinase inhibition; P48426; PI5P4Kalpha enzyme, ADP-Glo luminescence, 60 min; active compounds read low; max response, %; hit rate 1.2% among 330,000; active = max response of -50% or lower; inconclusive = between -30% and -50%; inactive = -30% or higher; also: value at the top dose of about 77 µM; % is scaled to controls: 0 for no effect and ±100 for the full control effect
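Quantitative HTS of the MLSMR library against PI5P4Kalpha with substrate. ATP added last at 5 microM final; room temperature, 60 minutes. Remaining ATP depleted, ADP converted and read as luminescence.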
G9a inh = G9a (human) methyltransferase inhibition | Q96KQ7 | G9a H3K9 monomethylation, AlphaScreen, 2 h | Potency, µM (highest dose often 102 µM), inactives show at the top dose activity, negative = inhibition, usual class: inhibitors | AID 504332 | hit rate 8.8% among 350,000; also: potency is read from the fitted curve at half-maximal effect; % is scaled to controls: 0 for no effect and ±100 for the full control effect; nearly all actives have a fitted effect of over 75% in size
Target sequence (Q96KQ7 913-1193 limits assumed): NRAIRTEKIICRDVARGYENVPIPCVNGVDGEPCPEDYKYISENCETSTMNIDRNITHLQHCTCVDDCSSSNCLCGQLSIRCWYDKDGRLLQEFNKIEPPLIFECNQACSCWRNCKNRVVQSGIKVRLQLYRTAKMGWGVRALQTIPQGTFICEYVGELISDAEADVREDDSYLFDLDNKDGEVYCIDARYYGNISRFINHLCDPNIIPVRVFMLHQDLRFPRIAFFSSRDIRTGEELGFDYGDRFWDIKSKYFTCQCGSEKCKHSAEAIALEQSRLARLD
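Signal arises when biotinylated H3K9 peptide, once monomethylated, bridges streptavidin donor and antibody-captured acceptor beads. Enzyme at 20 nM was preincubated 15 min with test compounds; peptide 500 nM and SAM 20 uM then reacted for 2 h.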
BAZ2B inh = blocks human BAZ2B. AlphaScreen BAZ2B-H3K14Ac peptide displacement. Potency, µM (doses to about 114 µM), for the others: top-dose activity change, negative = inhibition, usual class: inhibitors. hit rate 4.4% among 360,000; also: potency is read from the fitted curve at half-maximal effect; % is scaled to controls: 0 for no effect and ±100 for the full control effect; nearly all actives have a fitted effect of over 60% in size
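AlphaScreen displacement of biotin-H3(5-23)K14Ac peptide (50 nM final) from BAZ2B (50 nM final) in PBS pH 7.4, 0.01% Tween-20; complex preformed 30 min RT, then compounds (top 110 uM) 30 min RT, beads 20 min dark.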
PLK1 PBD inh = blocks phosphopeptide binding to human PLK1 polo-box domain; Plk1 PBD binding of FITC phosphopeptide, fluorescence polarization; hit rate 2.8% among 360,000; P53350; Potency, µM, for the others: max response, negative = inhibition, hits mostly inhibitors; AID 720504; also: potency is read from the fitted curve at half-maximal effect; series mostly up to about 57 µM; % is scaled to controls: 0 for no effect and ±100 for the full control effect; nearly all actives have a fitted effect of over 65% in size
JMJD2A Tudor = blocks the human JMJD2A Tudor domain; O75164; AlphaScreen JMJD2A-Tudor / H3K4me3 peptide binding; Potency, µM (top dose mostly 114 µM), for inactives: top-dose activity change, negative = inhibition, actives largely listed as inhibitors; hit rate 4.4% among 390,000; AID 504339; also: potency is read from the fitted curve at half-maximal effect; % is scaled to controls: 0 for no effect and ±100 for the full control effect; nearly all actives have a fitted effect of over 50% in size
* hit, by the source's call; u = inconclusive; x = not tested or not shown; ! = not active in a repeat; [ ] = another dose, or the depositor's remark. Most compounds without a hit are left out; they make up all but 12% or so of the library. Unless noted, calls follow the shape of the dose curve; as a rule, active = well fitted curve in the direction sought with a large enough effect; inconclusive = small, poorly fitted or top-dose-only effect, or another doubt; inactive = no such curve, though single readings can be large; an effect the other way counts as inactive or inconclusive.

SMILES | HP1b binding inh | PI5P4K alpha inh | G9a inh | BAZ2B inh | PLK1 PBD inh | JMJD2A Tudor
COc1ccc(-c2onc(C)c2C)cc1S(=O)(=O)N1CCN(c2ccc(Cl)cc2)CC1 | 1% | x | 4%[59 µM] | -2% | x | -25%
COc1ccc(Cn2c(O)cc(=O)[nH]c2=O)cc1 | 46% | -29 | 10µM* | -6% | u | -25%
CCOc1ccccc1Nc1nc(N)nc(CSc2nccc(C)n2)n1 | 32% | -1 | -38%[12.7 µM] | 1% | -3% | -9%
Cc1cc(CNC(=S)Nc2ccc(S(=O)(=O)Nc3ncccn3)cc2)nn1C | 36% | -7 | x | -2% | -11% | -4%
Cc1cc(-n2cnnn2)cc(C)c1S(=O)(=O)N(C)c1ccccc1 | 31% | -1 | -1% | -3% | 3% | 4%
O=c1c(S(=O)(=O)c2cccc(Cl)c2)cn(Cc2ccccc2)c2cc(N3CCOCC3)c(F)cc12 | 37% | x | -2%[59 µM] | 3% | x | -6%
COc1cc(C(=O)NNC(=O)c2nn(C)c(=O)c3ccccc23)cc(OC)c1OC | 28% | -1 | x | x | 1% | u
COc1ccc(NC(=O)CC2Nc3cccc4cccc(c34)NC2=O)cc1 (centres undefined) | 14% | -23 | 25µM*! | u | -10% | u
C/C=C(\C)C(=O)N1CCC(C(=O)c2ccccc2)CC1 | 32% | -2 | 26% | -6% | 0% | -10%
CN(C(=O)c1ccno1)c1nnc(-c2ccccn2)s1 | 49% | -1 | u | 50µM* | -5% | u
Cn1nc(C(=O)O)c(=O)n(C)c1=O | -39% | 6 | x | x | 27µM* | 89µM*
COc1ccc(S(=O)(=O)Nc2cccc(-c3ccc(N4CCCC4)nn3)c2)cc1F | 12%[57 µM] | x | 4%[59 µM] | -1% | x | -21%
CSc1ccc(C(O)c2ncc(-c3cccc(F)c3)[nH]2)cc1 (centres undefined) | x | 2 | x | x | 3% | x
CCC(Sc1nc(-c2ccccc2F)nc2c1Cc1c(CO)cnc(C)c1O2)C(=O)Nc1cc(C)ccc1C (centres undefined) | 0% | x | -3%[59 µM] | -17% | x | -25%
NC(C(=O)O)C1ON=C(Cl)C1O (centres undefined) | 44% | -3 | x | x | 0% | 79µM*
Cc1n[nH]c(=O)c2c(NC(=O)CSc3c(Cl)cccc3Cl)oc(C)c12 | 20% | -26 | 13µM* | 11% | u | -11%
N=C(N)c1ccc(OCCCCCOc2ccc(C(=N)N)cc2)cc1 | 35% | 21 | 3%[21.5 µM] | 4% | 3% | -3%
CCn1cnc2cc(NCc3nc4ccccc4n3Cc3ccccc3)ccc21 | -6% | -8 | u | 40µM* | -1% | 45µM*
O=C(CC(Nc1cccc(Cl)c1Cl)C(=O)OCC(=O)c1cccs1)c1ccccc1 (centres undefined) | 31% | 8 | 14%[59 µM] | 7% | -3% | -9%
CC(C)CC(=O)N=C1SC2CS(=O)(=O)CC2N1Cc1ccccc1Cl (centres undefined) | 42% | 5 | u | -9% | -2% | -7%
Cc1ccc(C)c(N(C)S(=O)(=O)c2ccc3[nH]cc(C(=O)NC4CCCC4)c(=O)c3c2)c1 | 0% | x | 2%[59 µM] | -17% | x | u
Cc1c(C2C(C#N)=C(N)N(c3ccccc3C#N)C3=C2C(=O)CCC3)cnn1C (centres undefined) | 28% | -4 | -44%[59 µM] | u | 1% | u
CCNC(=O)C1(C)CCCN1C(=O)c1cc(C)on1 (centres undefined) | x | 2 | x | x | -18% | x
CCOc1ccc(C(CC(=O)Nc2cc(C)c(Cl)cc2OC)N2Cc3ccccc3C2=O)cc1OC (centres undefined) | 21% | x | u | u | x | -19%
Cc1cc(N2C(=O)C(O)=C(C(=O)c3ccc(C)o3)C2c2cccc(Oc3ccccc3)c2)no1 (centres undefined) | -32%[57 µM] | u | x | -24% | 24µM* | 35µM*
CCn1c(C)c(C)c2cc(C(=O)N3CCc4ccccc4C3)ccc21 | u | 1 | 45µM* | 22µM* | -10% | 40µM*

Screening data from PubChem BioAssay.
